The OligoGym collection

These sequences were tested against POLH (assay: pooled miR-30 sensor sort-seq; sequence = guide strand). Conditions: shRNA.
Further: reference of the scale not given here.

How did the sensor-assay potency score (higher = more potent) turn out when TTTAGAGGATTCTTCTAGCTTC was run?
Its sensor-assay potency score (higher = more potent) is 0.456.

For TAGAAGCAGACTTTTCTGCTTA, which sensor-assay potency score (higher = more potent) is on record?
The sensor-assay potency score (higher = more potent) was 0.259.

For TTACAGTTCTTGATGACAGTAA, which sensor-assay potency score (higher = more potent) is on record?
The sensor-assay potency score (higher = more potent) was 0.425.

For TACACGAATGCTCACAACCAGC, which sensor-assay potency score (higher = more potent) is on record?
The sensor-assay potency score (higher = more potent) was -1.33.

Which sensor-assay potency score (higher = more potent) does the source give for TATTGTGTGAAATTCCAGCTGA here?
Its sensor-assay potency score (higher = more potent) is 0.557.

With TAACTTCTTAGCATCATCTGCC as the sequence, how does the sensor-assay potency score (higher = more potent) read?
Its sensor-assay potency score (higher = more potent) is 0.509.

Which sensor-assay potency score (higher = more potent) does the source give for TTGCTTTAGAGGATTCTTCTAG here?
Its sensor-assay potency score (higher = more potent) is -0.177.

These sequences were tested against POLN in the same assay as above. Conditions: shRNA.

How did the sensor-assay potency score (higher = more potent) turn out when TTTGTTTACTTGTTTTCTCTGA was run?
Its sensor-assay potency score (higher = more potent) is -0.00359.

TTGATCTTGTGAACCTGCCTGT was tested. Which sensor-assay potency score (higher = more potent) did it give?
Its sensor-assay potency score (higher = more potent) is 0.754.

Which sensor-assay potency score (higher = more potent) does the source give for TTCATTATTTATATTCTCCATT here?
The sensor-assay potency score (higher = more potent) was -0.758.

With TTGCCATAAACCATAATCCTTC as the sequence, how does the sensor-assay potency score (higher = more potent) read?
The sensor-assay potency score (higher = more potent) was -1.02.

Which sensor-assay potency score (higher = more potent) does the source give for TTTTTGGTCAGCAGACAGCTGA here?
Its sensor-assay potency score (higher = more potent) is -1.02.

With TTATAAGAAACCGTTCTCCTGC as the sequence, how does the sensor-assay potency score (higher = more potent) read?
Its sensor-assay potency score (higher = more potent) is 0.596.

TTGCTCGTTATAAGAAACCGTT was tested. Which sensor-assay potency score (higher = more potent) did it give?
Its sensor-assay potency score (higher = more potent) is -0.677.

For TTTACTAACACCACAATTCCTC, which sensor-assay potency score (higher = more potent) is on record?
The sensor-assay potency score (higher = more potent) was -0.28.

Which sensor-assay potency score (higher = more potent) does the source give for TGACTTGATCTTGTGAACCTGC here?
The sensor-assay potency score (higher = more potent) was 0.614.

Which sensor-assay potency score (higher = more potent) does the source give for TCTATTTGAATGTAGATGCATG here?
The sensor-assay potency score (higher = more potent) was -0.558.

For TAATGGATGAAGGTCTCGCAGA, which sensor-assay potency score (higher = more potent) is on record?
Its sensor-assay potency score (higher = more potent) is -0.869.
